PubChem BioAssay AID1159580 (chemical genetic matrix, 2015)
Values joined by “and” are separate entries in the source; they are usually repeats but may differ in a detail not shown here. Identical values can stand only once. Hit rate of the full screen: of about 5,500 compounds, about 2,000 (36%) were called active. Inconclusive results (about 18%) are left out. Rule as the data show it: active = normalized growth mostly below about 0.91 (no sharp cut-off); inconclusive = no clear call, values can overlap the other calls; inactive = mostly above about 0.92. The list shows a part of the results.

Assay: chemical genetic growth profiling, strain panel (AID 1159580);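 also: tested at 20 µM; growth read once vehicle control cultures reached saturation at 30 °C; 1 = growth at the plate median or of vehicle wells; lower values mean less growth of the strain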
Settings: S. cerevisiae deletion strains, growth OD

Measured: normalized growth

CCN(CC)CCCC(C)Nc1ccnc2cc(Cl)ccc12 (configuration not stated)
inactive: locus YAL013W, strain DEP1, stronger effect = lower value 1.02 and 1.01 | locus YAL021C, strain ccr4, stronger effect = lower value 1.04 | locus YAL026C, strain drs2, stronger effect = lower value 1.02 | locus YAL030W, strain snc1, stronger effect = lower value 1.02 | locus YAL040C, strain CLN3, stronger effect = lower value 1.01 | locus YBL061C, strain skt5, stronger effect = lower value 1.03 | locus YBR009C, strain hhf1, stronger effect = lower value 1.01 | locus YBR021W, strain FUR4, stronger effect = lower value 0.976 | locus YBR023C, strain chs3, stronger effect = lower value 1.03 | locus YBR171W, strain sec66, stronger effect = lower value 1.05 | locus YBR229C, strain ROT2, stronger effect = lower value 1.01 | locus YBR231C, strain swc5, stronger effect = lower value 1.03 | locus YBR279W, strain paf1, stronger effect = lower value 1.02 | locus YCL011C, strain gbp2, stronger effect = lower value 1.04 | locus YCL016C, strain dcc1, stronger effect = lower value 1.03 | locus YCL029C, strain bik1, stronger effect = lower value 1.01 | locus YCL061C, strain MRC1 (second series), stronger effect = lower value 1.01 | locus YCL069W, strain vba3, stronger effect = lower value 1.03 | locus YCR088W, strain abp1, stronger effect = lower value 1.02 | locus YDL005C, strain med2, stronger effect = lower value 1.03 | locus YDL035C, strain GPR1, stronger effect = lower value 0.995 | locus YDL040C, strain nat1, stronger effect = lower value 1.03 | locus YDL074C, strain BRE1, stronger effect = lower value 1.04 | locus YDL101C, strain DUN1, stronger effect = lower value 1.04 | locus YDL134C, strain PPH21, stronger effect = lower value 0.985 | locus YDL185W, strain tfp1, stronger effect = lower value 1 | locus YDL192W, strain arf1, stronger effect = lower value 1 | locus YDR001C, strain nth1, stronger effect = lower value 1.03 | locus YDR069C, strain doa4, stronger effect = lower value 0.998 | locus YDR101C, strain arx1, stronger effect = lower value 0.993 | locus YDR137W, strain rgp1, stronger effect = lower value 1.06 | locus YDR159W, strain sac3, stronger effect = lower value 1.06 | locus YDR162C, strain NBP2, stronger effect = lower value 1.01 | locus YDR195W, strain ref2 1.07 | locus YDR297W, strain sur2, stronger effect = lower value 1.03 | locus YDR318W, strain mcm21, stronger effect = lower value 1.02 | locus YDR334W, strain swr1, stronger effect = lower value 1.03 | locus YDR335W, strain msn5, stronger effect = lower value 1.03 | locus YDR363W, strain ESC2, stronger effect = lower value 1.01 | locus YDR388W, stronger effect = lower value 1.01 | locus YDR392W, strain spt3, stronger effect = lower value 0.937 | locus YDR502C, strain sam2, stronger effect = lower value 0.995 | locus YEL003W, strain gim4, stronger effect = lower value 1.03 | locus YEL037C, strain rad23, stronger effect = lower value 1.03 | locus YEL061C, strain CIN8 (second series), stronger effect = lower value 1.03 | locus YEL061C, strain CIN8, stronger effect = lower value 1.01 | locus YER002W, strain NOP16, stronger effect = lower value 0.994 | locus YER015W, strain faa2, stronger effect = lower value 1.03 | locus YER016W, strain bim1, stronger effect = lower value 1 | locus YER110C, stronger effect = lower value 1.02 | locus YER111C, strain swi4, stronger effect = lower value 1.04 | locus YER155C, strain BEM2 (second series), stronger effect = lower value 0.966 | locus YER155C, strain BEM2, stronger effect = lower value 1.01 | locus YER167W, strain BCK2, stronger effect = lower value 1.01 | locus YFR010W, strain ubp6, stronger effect = lower value 1.03 | locus YGL078C, strain dbp3, stronger effect = lower value 1.02 | locus YGL086W, strain mad1, stronger effect = lower value 0.996 | locus YGL167C, strain pmr1, stronger effect = lower value 1.04 | locus YGL173C, strain kem1, stronger effect = lower value 1.04 | locus YGL227W, strain vid30, stronger effect = lower value 1.03 | locus YGL240W, strain doc1, stronger effect = lower value 1.03 | locus YGL248W, strain PDE1, stronger effect = lower value 1.04 | locus YGL253W, strain hxk2, stronger effect = lower value 1.01 | locus YGR135W, strain pre9, stronger effect = lower value 1.04 | locus YGR252W, strain gcn5, stronger effect = lower value 1.02 | locus YHR013C, strain ard1, stronger effect = lower value 0.965 | locus YHR027C, strain rpn1, stronger effect = lower value 1.03 | locus YHR030C, strain SLT2, stronger effect = lower value 1 and 0.96 | locus YHR079C, strain IRE1 (second series), stronger effect = lower value 1.01 | locus YHR079C, strain IRE1, stronger effect = lower value 0.961 | locus YHR094C, strain hxt1, stronger effect = lower value 1.01 | locus YHR129C, strain ARP1, stronger effect = lower value 1.02 | locus YHR142W, strain chs7, stronger effect = lower value 1.04 | locus YHR200W, strain rpn10, stronger effect = lower value 1.01 | locus YIL066C, strain RNR3, stronger effect = lower value 1.02 | locus YIL073C, strain SPO22, stronger effect = lower value 1.01 | locus YIL125W, strain kgd1, stronger effect = lower value 1 | locus YIR030C, strain dcg1, stronger effect = lower value 1 | locus YJL092W, strain hpr5, stronger effect = lower value 1.02 | locus YJL095W, strain BCK1 (second series), stronger effect = lower value 1.03 | locus YJL095W, strain BCK1, stronger effect = lower value 1.07 and 0.962 | locus YJL115W, strain asf1, stronger effect = lower value 1.05 | locus YJL129C, strain trk1, stronger effect = lower value 1.02 | locus YJL134W, strain LCB3, stronger effect = lower value 1.01 | locus YJL154C, strain vps35, stronger effect = lower value 1.02 | locus YJL164C, strain tpk1, stronger effect = lower value 1.02 | locus YJL166W, strain qcr8, stronger effect = lower value 1 | locus YJL168C, strain set2, stronger effect = lower value 1.01 | locus YJL187C, strain SWE1 (second series), stronger effect = lower value 1.05 | locus YJL187C, strain SWE1, stronger effect = lower value 1.03 | locus YJR043C, strain POL32, stronger effect = lower value 0.981 | locus YJR066W, strain TOR1, stronger effect = lower value 0.979
